The record followed here is PubChem BioAssay AID623870 (Broad Institute, 2012).

Molecules are shown by their SMILES. Among all 390,000 compounds or so, about 2,600 (0.67%) were called active. This is one part of a sample in which actives are shown more often than they occur.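 How the source made its calls: active means mean inhibition of replicates at least 50% and at least half of replicates each reaching 50%; inconclusive means half or more replicates reach 50% but mean below 50%; inactive means the rest.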

The assay addresses Transforming acidic coiled-coil-containing protein 3 (Homo sapiens) (UniProt Q9Y6A5). The assay can be described thus: inhibitors of ARNT PAS-B binding to TACC3 – biochemical, AlphaScreen, single concentration, primary screen (AID 623870).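 Further: 0% = complete ARNT plus TACC3 wells and 100% = ARNT alone without TACC3.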 The settings on record: AlphaScreen His-ARNT PAS-B/GST-TACC3 binding, luminescence; at 9.99 µM; hits give high values; TACC3 fragment carries E629A point mutation. In general terms: Bead proximity is the source of the signal in Alpha formats.
By inhibition is commonly meant the change of the read-out against control, counted positive when it falls. As for `Cc1ccc(S(=O)(=O)Nc2ccc3c(c2)C(=O)N([C@H](C)CO)C[C@H](C)[C@H](CN(C)C(=O)Nc2ccc4c(c2)OCO4)OCCCC[C@@H](C)O3)cc1`, the inhibition is -0.754% (inactive).
Regarding `O=C(CSc1ccc(-c2ccccn2)nn1)Nc1ccccc1`, the inhibition was 58.5% (active).
As for `CCCC(NC(=O)c1ccco1)c1nc2ccccc2[nH]1` (stereo not given), the inhibition was -4.8% (inactive).
Consider `C/C=C/c1cnc2c(c1)C(=O)N([C@@H](C)CO)C[C@@H](C)[C@H](CN(C)Cc1ccccc1)O2`, for which the inhibition is -2.09% (inactive).
In the case of `CCN1CCN(C(c2cccnc2)c2cc(Cl)c3cccnc3c2O)CC1` (stereo not given), the inhibition was 55.4% (active).
The same measure for `CNC[C@@H]1OCCCC[C@H](C)Oc2ccc(NS(=O)(=O)c3ccc(F)cc3)cc2C(=O)N([C@@H](C)CO)C[C@@H]1C`: -1.03% (inactive).
Consider `Clc1ccc(-c2cc(COc3ccccc3)no2)cc1Cl`, for which the inhibition was 1.19% (inactive).
To `Cc1nnc(N/N=C/c2ccccn2)[nH]c1=O` belongs 61.4% (active); to `CO[C@@H]1CN(C)C(=O)c2cc(NS(=O)(=O)c3cn(C)cn3)ccc2OC[C@@H](C)NC[C@H]1C`, 1.1% (inactive).
For `COc1ccccc1-c1cnc2c(c1)C(=O)N([C@H](C)CO)C[C@H](C)[C@H](CN(C)Cc1cccnc1)O2`, the inhibition was 29.4% (inactive).
The same measure for `C[C@@H]1CN([C@@H](C)CO)C(=O)c2cc(-c3cccc(F)c3)cnc2O[C@@H]1CN(C)Cc1ccccc1`: 1.97% (inactive); for `CNC(=O)C[C@H]1CC[C@H]2[C@H](COc3ccc(NC(=O)c4cc(C)on4)cc3C(=O)N2C)O1`: 8.66% (active); for `OC[C@H]1[C@@H](c2ccc(C#CC3(O)CCCC3)cc2)[C@H]2CN(Cc3cncnc3)CCCCN21`: 0.497% (inactive).
Take `COc1cc(C(=O)NCc2ccc(-n3cccc3)cc2)cc(OC)c1OC`: the inhibition is -1.7% (inactive).
To `N#Cc1c(N2CCCCC2)nc(N)c2c(N)nc(SCC(=O)O)cc12` belongs 80.8% (active); to `CCNC(=O)C[C@H]1CC[C@@H](NC(=O)C2CCOCC2)[C@@H](CO)O1`, -5.26% (inactive); to `O=C(CCN1C(=O)C2C3C=CC(C3)C2C1=O)Nc1ccccc1F` (stereo not given), -30.3% (inactive).
Regarding `Cn1c(N)c(C(=O)COC(=O)COc2ccc(Cl)cc2)c(=O)n(C)c1=O`, the inhibition is 2.04% (inactive).
Take `O=C(CN1C(=O)C2C3C=CC(C3)C2C1=O)Nc1nc(-c2ccccn2)cs1` (stereo not given): the inhibition is 73.4% (active).
With `COC(=O)[C@@H]1CCCN1C(=O)c1cc(COc2cccc3cccnc23)on1`, the inhibition is 6.38% (inactive).
Regarding `COc1ccc(S(=O)(=O)Nc2ccc3c(c2)CC(=O)N([C@H](C)CO)C[C@H](C)[C@H](CN(C)CC2CC2)O3)cc1`, the inhibition is -8.43% (inactive).
As to `CN(C)C(=O)[C@@H]1[C@@H](CO)[C@@H]2Cn3c(cccc3=O)[C@H]1N2CC1CCCCC1`, the inhibition was 10.9% (inactive).
Take `Cn1c(SCC(=O)C(C)(C)C)nnc1-c1ccccn1`: the inhibition was 13.6% (inactive).
As to `CCC(=O)N(C)C[C@H]1Oc2ncc(C#CC(C)C)cc2C(=O)N([C@@H](C)CO)C[C@H]1C`, the inhibition was -8.34% (inactive).
Consider `CC(C)NC(=O)N[C@H]1CC[C@H](CC(=O)NCCCN(C)C)O[C@H]1CO`, for which the inhibition is -5.48% (inactive).
On to `CN(C)C(=O)c1cccc(-c2ccc3c(c2)[C@H]2[C@H](CCN2S(=O)(=O)c2cn(C)cn2)[C@@H](CO)N3)c1`, for which the inhibition was 0.583% (inactive).
Consider `COc1ccc(S(=O)(=O)Nc2cccc3c2O[C@@H](CN(C)S(=O)(=O)c2ccccc2)[C@@H](C)CN([C@@H](C)CO)C3=O)cc1`, for which the inhibition was 1.77% (inactive).
As for `COc1ccc(CN(C)C[C@H]2Oc3c(NC(=O)c4ccncc4)cccc3C(=O)N([C@H](C)CO)C[C@@H]2C)cc1`, the inhibition was -4.67% (inactive).
For the compound `C=CCNC(=S)N/N=C/c1ccc(C)s1`, the inhibition was 3.54% (inactive).
For `CCCNC(=O)N1C[C@@H](O)COC[C@H]2O[C@H](CC(=O)NCCCN3CCOCC3)CC[C@@H]21`, the inhibition is -6.54% (inactive).
Take `O=C(NC[C@@H]1[C@@H](c2ccccc2)[C@H](CO)N1C(=O)C1CCC1)NC1CCCC1`: the inhibition was -6.78% (inactive).
In the case of `CCC(CC)c1nnc(NC(=O)C2=COCCO2)s1`, the inhibition is -6.14% (inactive).
As to `CCCNC(=O)Nc1ccc2c(c1)C(=O)N(C)C[C@@H](OC)[C@@H](C)CN(Cc1ccccn1)[C@@H](C)CO2`, the inhibition is -2.12% (inactive).
Turning to `Cc1nc2ccccc2c(=O)n1-c1ccc(NS(=O)(=O)c2ccc(F)cc2F)cc1`, the inhibition is -1.59% (inactive).
Consider `Cc1cc(C(=O)N/N=C/c2cc([N+](=O)[O-])cc(C)c2O)n[nH]1`, for which the inhibition is 64.3% (active).
With `Cc1noc(C)c1S(=O)(=O)N(C)C[C@H]1OCCCC[C@H](C)Oc2ccc(NS(=O)(=O)c3ccccc3)cc2C(=O)N([C@H](C)CO)C[C@@H]1C`, the inhibition was -5.63% (inactive).
For the compound `COc1ccc(Cc2nnc(SCC(=O)Nc3ccc(C)c(Cl)c3)[nH]c2=O)cc1`, the inhibition was -0.289% (inactive).
`COc1ccc(NC(=O)N(C)C[C@H]2OCCCC[C@@H](C)Oc3ccc(NS(=O)(=O)c4ccc(F)cc4)cc3C(=O)N([C@H](C)CO)C[C@H]2C)cc1`: the inhibition was -5.89% (inactive).
Consider `C[C@H](CO)N1C[C@H](C)[C@@H](CN(C)C(=O)C2CCC2)Oc2cc(C3=CCCCC3)ccc2S1(=O)=O`, for which the inhibition was 7.82% (inactive).
The same measure for `C[C@H](CO)N1C[C@H](C)[C@@H](CN(C)Cc2ccc(Cl)c(Cl)c2)Oc2c(NC(=O)Nc3ccccc3)cccc2C1=O`: 6.91% (inactive).
The same measure for `O=C(C[C@H]1C[C@H]2c3cc(NC(=O)Nc4ccccc4F)ccc3O[C@H]2[C@H](CO)O1)NCc1ccccn1`: -10.9% (inactive); for `N/C(Cc1ccc([N+](=O)[O-])cc1)=N\OC(=O)COc1ccc2ccccc2c1`: 1.55% (inactive).
The same measure for `C[C@H](CO)N1C[C@H](C)[C@@H](CN(C)CC2CCCCC2)Oc2ccc(NS(=O)(=O)c3cccs3)cc2CC1=O`: 8.01% (inactive); for `CC(Nc1nc(C(F)(F)F)nc2ccccc12)c1cccs1` (stereo not given): -5.59% (inactive); for `COc1ccc(CC(=O)N/N=C(\C)c2ccccn2)cc1`: 65.8% (active).
For the compound `CNC[C@H]1OCCCC[C@H](C)Oc2ccc(NS(C)(=O)=O)cc2C(=O)N([C@@H](C)CO)C[C@H]1C`, the inhibition is -0.797% (inactive).
For the compound `COc1ccc(NC(=O)N(C)C[C@@H]2Oc3c(NC(=O)C4CCOCC4)cccc3C(=O)N([C@H](C)CO)C[C@@H]2C)cc1`, the inhibition is 26.5% (inactive).
To `Cc1noc(C)c1S(=O)(=O)N(C)C[C@H]1OCCCC[C@@H](C)Oc2ccc(NC(=O)c3ccccc3)cc2C(=O)N([C@@H](C)CO)C[C@H]1C` belongs -4.16% (inactive).
The same measure for `Cc1c(CC(=O)NCCCCCC(=O)O)c(=O)oc2cc3occ(-c4ccccc4)c3cc12`: 54.3% (active).
Take `N#CC1=C(N)Oc2c(sc3ccccc23)C1c1ccco1` (stereo not given): the inhibition was 34.5% (inactive).
With `COc1ccc(S(=O)(=O)N2C[C@@H](O)COC[C@H]3O[C@H](CC(=O)N[C@H]4CCN(Cc5ccccc5)C4)CC[C@@H]32)cc1`, the inhibition was -2.17% (inactive).
Regarding `CCc1n[nH]c(=S)n1/N=C/c1c[nH]c2ccc(Br)cc12`, the inhibition was -4.96% (inactive).
`O=C(C[C@@H]1C[C@H]2c3cc(NC(=O)Nc4ccccc4F)ccc3O[C@H]2[C@@H](CO)O1)NCc1ccncc1`: the inhibition is -5.98% (inactive).
On to `C[C@H](CO)N1C[C@H](C)[C@H](CN(C)C(=O)c2cnccn2)Oc2cc(C3=CCCC3)ccc2S1(=O)=O`, for which the inhibition is 1.21% (inactive).
As to `Fc1ccc(-c2ccc(CNCc3ccccn3)o2)cc1Cl`, the inhibition was 59.1% (active).
The same measure for `COc1ccccc1-c1cn(CC[C@@H]2CC[C@@H](NC(=O)c3ccccc3F)[C@H](CO)O2)nn1`: 1.05% (inactive); for `CC=Cc1ccc2n(c1=O)C[C@@H]1[C@@H](CO)[C@H](C(=O)NCC)[C@H]2N1CCC(F)(F)F` (mixture of isomers): -2.83% (inactive).
The same measure for `COc1ccc(NC(=O)N(C)C[C@@H]2Oc3ccc(NS(C)(=O)=O)cc3C(=O)N([C@@H](C)CO)C[C@@H]2C)cc1`: -7.68% (inactive); for `Cc1ccc(S(=O)(=O)N(C)C[C@@H]2OCCCC[C@@H](C)Oc3ccc(NC(=O)C4CCCCC4)cc3C(=O)N([C@H](C)CO)C[C@H]2C)cc1`: -8.72% (inactive).
With `O=C(NC1CCCC1)[C@H]1[C@H](CO)[C@H]2Cn3c(ccc(-c4ccccc4F)c3=O)[C@@H]1N2C(=O)CC1CC1`, the inhibition is -1.58% (inactive).
